The list is not random: actives were taken first. Their share in the collection is about 1.6%.
CendR NRP1 mod – alters CendR peptide binding to human NRP-1; inhibition, % at 25 µM; 0.85% of 360,000 active; FAM-RPARPAR peptide binding to NRP-1, fluorescence polarization; AID 602438;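 active means inhibition or corrected inhibition above about 18%, plus a signal ratio from 0.5 to 1.5, limit read from the data, passing the limit was not always enough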
VLA-4 inh – inhibition in a human VLA-4 binding assay | P13612 | VLA-4 expressing cells, ligand binding flow cytometry | inhibition, % (about 7 µM as worked out from the volumes in the protocol) | 0.2% of 330,000 active | AID 2557
PKA-R2B act – PKA-R2B complex activation; P22694+P31323; 0.079% of 340,000 active; activation, % at 11.4 µM; PKA-R2B holoenzyme dissociation, Cy5-IP20 fluorescence polarization; R2B truncated from residue 108, S112A mutant; 0% DMSO only, 100% 113 µM cGMP; AID 504700;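 active means activation above a cutoff set at the mean over all compounds plus 3 SD, cut at about 18% in these data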;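 further: higher means more holoenzyme dissociation and a rise in polarization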
Target sequence (P31323 whole entry, looked up, other chains not shown, the tested form may be a part): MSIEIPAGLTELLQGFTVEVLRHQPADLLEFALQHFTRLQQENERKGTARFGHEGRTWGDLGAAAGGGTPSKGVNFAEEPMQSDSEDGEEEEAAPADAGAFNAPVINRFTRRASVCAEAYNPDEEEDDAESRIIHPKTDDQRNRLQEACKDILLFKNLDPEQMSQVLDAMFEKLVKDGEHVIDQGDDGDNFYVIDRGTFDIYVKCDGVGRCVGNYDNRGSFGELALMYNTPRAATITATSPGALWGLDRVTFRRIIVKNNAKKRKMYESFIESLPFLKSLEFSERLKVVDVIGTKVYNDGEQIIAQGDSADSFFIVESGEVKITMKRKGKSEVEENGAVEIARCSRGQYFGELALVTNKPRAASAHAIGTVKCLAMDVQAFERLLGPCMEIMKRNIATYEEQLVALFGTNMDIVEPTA
ATG4B inh – blocks human ATG4B protease cleavage of LC3 substrate. inhibition, % at 8.33 µM. 0.51% of 340,000 active. Q9Y4P1. ATG4B cleavage of LC3-PLA2, NBD-HPC fluorescence, 1 h; in the data active means inhibition above about 40%
PKA-R1A act – activators of PKA-R1A complex | P00514+P68181 | PKA-R1A dissociation, Cy5-IP20 fluorescence polarization; scaled: DMSO 0%, 113 µM cGMP 100% | activation, % at 11.4 µM | 0.083% of 340,000 active;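 active means percent activation above the mean of all tested compounds plus 3 SD, cut at about 19% in these data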;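 further: higher means more PKAc released from R1A so a rise in polarization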
ATG4B confirm – ATG4B (human) inhibition, single-dose confirmed. ATG4B protease fluorescent substrate cleavage assay. shares compounds with ATG4B inh. inhibition, % at 8.33 µM. 92% of 320 active; in the data active means inhibition above about 39%
PLA2 ctr – counter-screen for ATG4B inhibitors: human phospholipase A2; shares compounds with ATG4B inh; purified PLA2, NBD-C6-HPC fluorescence, 45 min; inhibition, % at 8.33 µM; 66% of 1,600 active
Target sequence (P04054 whole entry, looked up): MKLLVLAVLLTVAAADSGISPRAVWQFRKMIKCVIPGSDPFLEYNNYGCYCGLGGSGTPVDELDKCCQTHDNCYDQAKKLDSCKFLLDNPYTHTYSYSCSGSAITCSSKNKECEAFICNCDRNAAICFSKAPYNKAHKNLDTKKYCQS
Numbers without * were called inactive; · = no result given. Unless noted, no stated cut-off is given here; in the data, active means inhibition above about 50%; inactive means the rest.

SMILES	CendR NRP1 mod	VLA-4 inh	PKA-R2B act	ATG4B inh	PKA-R1A act	PLA2 ctr	others
C/C(=N\NC(=O)c1cccc(N/N=C(\C)c2cc(O)ccc2O)c1)c1cc(O)ccc1O	-11	12	3	46*	4	78*
Cc1cc(NS(=O)(=O)c2ccc(NC(=O)COc3ccc(C#N)cc3)cc2)nc(C)n1	3	-14	-3	-4	-6	·
Cc1cccc(C(=O)OCC(=O)NC(=O)NCc2ccccc2)c1	-9	0	-6	5	-2	·
O=C1COc2ccc(C(=O)COC(=O)c3cc(S(=O)(=O)N4CCOCC4)ccc3F)cc2N1	6	-3	-2	-8	-5	·
O=C(NC1CCN(Cc2ccccc2)CC1)C1CCN(S(=O)(=O)c2cccc3nsnc23)CC1	-10	-2	-3	-13	7	·
O=C(NCCC1=CCCCC1)Nc1ccc2nsnc2c1	12	1	-5	46*	0	50
O=C(CCC1CCCC1)Nc1ccccc1-c1ccccc1	7	10	-10	45*	-6	50*
O=c1oc(-c2ccccc2)nc2sc3c(c12)CCC3	-8	-7	-9	56*	-21	19	ATG4B confirm=72*
Cc1ccc(-c2csc3nc(CSc4nnc(-c5ccc(Cl)cc5)n4C)[nH]c(=O)c23)cc1	-25	6	-4	-7	11	·
Cc1cc(C)c(NC(=O)c2ccccc2C(=O)c2ccccc2)c(C)c1	3	8	-9	-4	-4	·
COC(=O)c1ccccc1NC(=O)CN1CCN(C(=O)c2ccco2)CC1	4	0	-9	6	8	·
COc1ccc(-c2csc(NC(=O)c3ccccc3NS(=O)(=O)c3ccc(C)cc3)n2)cc1	4	-11	-11	74*	0	68*
CC(C)OC(=O)[C@H]1[C@H](c2ccc(Cl)cc2)[C@@](C#N)(C(N)=O)[C@@H]2C=CC(C(N)=O)=CN21	-12	·	-10	64*	4	74*
O=S(=O)(Nc1nc2ccccc2nc1N1CCc2ccccc2C1)c1ccc(Cl)cc1	-50	5	-2	40*	-6	4	ATG4B confirm=85*
Cc1ccccc1NC(=O)Nc1nc(C(N)c2ccccc2)cs1 (stereo not drawn)	-9	·	·	·	·	·
Cc1ccc(-c2nnc(SCc3ccccc3F)o2)cc1	8	-12	-14	48*	-8	38	ATG4B confirm=69*
CCCCCCN1CCN(C2CN(C3CCCCC3)S(=O)(=O)C2)CC1 (stereo not drawn)	6	·	·	·	·	·
COc1ccc(CN(CCN(C)C)c2ccccn2)cc1	0	10	-1	-4	-15	·
CC1(C)SC(=S)N(NC(=O)Nc2cccc3ccccc23)C1N(O)C(=O)Nc1ccccc1 (stereo not drawn)	4	10	-7	46*	4	58*
COc1cc(C2C3=C(Nc4nc(N)[nH]c(=O)c42)c2ccccc2C3=O)ccc1O (stereo not drawn)	3	1	4	4	-6	·
COc1cc(OC)cc(-c2nc3ccccc3c(=O)n2OC(=O)c2ccc(C)c(C)c2)c1	14	9	-4	56*	-3	23	ATG4B confirm=51*
Cc1ccccc1CSc1nnc(-c2ccco2)n1Cc1ccco1	-1	-3	-4	53*	1	52*
C/C(=C/c1ccccc1)C(=O)N1CCN(c2ccccc2F)CC1	1	3	-8	1	-1	·
CN1CCS/C1=C/C=C1\SC(=S)N(CC(=O)O)C1=O	134	37	11	-19	-4	·
O=C(NC1CC2CCC1C2)c1ccco1 (stereo not drawn)	-6	16	-18	-2	0	·
SMILES	CendR NRP1 mod	VLA-4 inh	PKA-R2B act	ATG4B inh	PKA-R1A act	PLA2 ctr	others
CCOC(=O)C1(C)CCCCN1C(=O)c1cccnc1 (stereo not drawn)	-2	·	·	·	·	·
CN(CCc1ccccc1)C(C(=O)c1ccc2c(c1)OCO2)c1nnnn1-c1ccccc1NC(=O)OC(C)(C)C (stereo not drawn)	0	·	·	·	·	·
C[C@@H]1CN([C@H](C)CO)C(=O)c2cc(NS(=O)(=O)c3cn(C)cn3)ccc2O[C@@H]1CN(C)S(C)(=O)=O	5	-7	-1	10	6	·
Cc1cc(C(=O)NCc2ccccc2)no1	6	-11	0	9	-12	·
O=C(Nc1cc(C(=O)Nc2ccccc2C(=O)O)cc(C(=O)Nc2ccccc2C(=O)O)c1)c1ccccc1	-202	-37	2	68*	-4	84*
O=C(O)CC/C(=C\c1ccccc1[N+](=O)[O-])c1nc2ccccc2s1	-12	-11	-1	53*	-2	51*
COc1cccc(/C=N/NC(=O)c2[nH]c(C)c(C(=O)N/N=C/c3cccc(OC)c3O)c2C)c1O	1	-7	-8	62*	-4	24	ATG4B confirm=33
Cc1ccc(S(=O)(=O)N(Cc2ccccc2)Cc2ccco2)cc1	14	1	-1	44*	-18	56*
Cc1cccc(CNC(=O)c2ccc3c(c2)N(C)CCS3)c1	3	0	3	21	0	·
CC(Sc1nc2ccccc2c(=O)n1C)C(=O)Nc1ccc2c(c1)OCCO2 (stereo not drawn)	-9	5	-2	1	-4	·
Cc1ccc(CCNS(=O)(=O)c2ccc3c(c2)C(C)(C)C(=O)N3C)cc1	-4	-24	12	1	-14	·
CN1CCN(C(=O)/C(=C/c2ccc(F)cc2)NC(=O)c2ccccc2)CC1	9	11	-7	-1	-1	·
NC(=O)c1ccc(NCC2COc3ccccc3O2)c([N+](=O)[O-])c1 (stereo not drawn)	-4	-5	-4	82*	-7	79*
COC(=O)Nc1ccc2c(c1)OCO2	1	-1	7	-10	-3	·
O=C(O)c1ccc(NC2=C/C(=N/S(=O)(=O)c3ccccc3)c3ccccc3C2=O)cc1	37*	·	2	43*	-6	-9	ATG4B confirm=61*
Cc1ccc(S(=O)(=O)N2C[C@H]3[C@H]4C(=O)N(c5ccccc5)C(=O)[C@H]4CC(=O)[C@H]3[C@@H]2c2cccc3ccccc23)cc1	8	·	·	·	·	·
Cc1ccc([C@H]2N[C@]3(CCCN(Cc4ccco4)C3=O)[C@H]3C(=O)N(C)C(=O)[C@@H]23)cc1	-7	·	-3	·	-2	·
O=C(Nc1ccc(Cl)c(Cl)c1)C1C2C=CC3(O2)C1C(=O)N(CCN1CCCCC1)C3C(=O)NC1CCCCC1 (stereo not drawn)	-3	13	-2	-8	4	·
C/C(=C/CCC(C)[C@H]1CC[C@@]2(C)C3=C(CC[C@]12C)[C@@]1(C)CCC(=O)C(C)(C)[C@@H]1CC3)C(=O)O (stereo partly drawn)	-54	7	-7	46*	12	29	ATG4B confirm=79*
S=C(NCc1cccc(Cl)c1)NC1CCCCC1	1	-7	-5	59*	10	64*
